From the OligoGym collection come the findings set out here.
Note: reference of the scale not given here.

In the first experiment the target is PION. The experiment in a line: pooled miR-30 sensor sort-seq; sequence = guide strand. Particulars: shRNA.
With TTAGTAGACTGAACTAAACTTG, the sensor-assay potency score (higher = more potent) was -0.14.

For TTGAACATTAAGTAGGTGGAAG, the sensor-assay potency score (higher = more potent) was -0.626.

TTTCTTCTTTTCTACACCCTGT had a sensor-assay potency score (higher = more potent) of 0.0243.

As for TTTTCTAAAACATCTGCGCCGC, the sensor-assay potency score (higher = more potent) was -0.387.

TAGTAGACTGAACTAAACTTGC: the sensor-assay potency score (higher = more potent) was -0.883.

In the case of TAGACTGAACTAAACTTGCAGC, the sensor-assay potency score (higher = more potent) is -0.224.

TAACATACACACAAACTTCCTG came in with a sensor-assay potency score (higher = more potent) of 0.883.

The sequence AACATACACACAAACTTCCTGT showed a sensor-assay potency score (higher = more potent) of 0.437.

For TTTTCTTCTTTTCTACACCCTG, the sensor-assay potency score (higher = more potent) is -0.629.

In a further experiment the target is PIP5K1B. The experiment is described as above. The settings on record: shRNA.
For the sequence TTGCAGGAAATCTAAGTCCTTA, the sensor-assay potency score (higher = more potent) is -0.188.

On to TTTGAATAGAGTGTAGGCCTGT, for which the sensor-assay potency score (higher = more potent) was determined as 0.71.

In turn, TTGAACTGGAAGGTAACCCTTT registered a sensor-assay potency score (higher = more potent) of 0.268.

As to TTGAGGACACAATCTCCTGTGA, the sensor-assay potency score (higher = more potent) is -0.569.

TTAAATTCATGTAATAGCCTGG had a sensor-assay potency score (higher = more potent) of 0.247.

Sequence TTCGCTTATACGTTGAGCCTTT returned a sensor-assay potency score (higher = more potent) of 0.43.

For the sequence TAATCCATGATCTTGAAGCTTT, the sensor-assay potency score (higher = more potent) was -0.406.

As for TTGCATACAATACAGTCCGTAA, the sensor-assay potency score (higher = more potent) was -1.09.

Consider TTGGTCTATGAACAGAAACAGT, for which the sensor-assay potency score (higher = more potent) was -1.55.

On to TCTAACTTCTTCATTAACCTAT, for which the sensor-assay potency score (higher = more potent) was 0.135.

Turning to TTGACATCTTGAAAACTCTTAA, the sensor-assay potency score (higher = more potent) is -0.776.
